# Test results taken from PubChem BioAssay (NCI).
# Compounds without any hit were thinned out: in the full panel of roughly 83,000, 20% have a hit.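 Results are percent growth after 48 hours of single-concentration exposure. 100 means growth as in untreated cells, lower positive values show inhibition; negative values down to -100 show cell death.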 Values without a mark were called inactive. Activity calls are given as the source filed them. Rule for the calls: active = growth percent below 10; inactive = the rest.
# Tested on: MDA-MB-468 breast
# Test: NCI-60 one-dose screen, 48 h (100 = growth as untreated, 0 = no growth, -100 = all killed)
# Conditions: 10 µM unless noted
row,Structure (SMILES),growth
1,C=C1CC2(OC1=O)C(=O)Nc1ccccc12 (stereo not given),-11.5% (active)
2,Cc1ccc2c(c1)sc1nc(-c3c[nH]c4ccccc34)c(Nc3ccccc3)n12,105%
3,COc1cc(NCCCCN=C(N)NC(N)=NC(C)C)c2ncccc2c1,-61.8% (active)
4,Cn1cc(CC2CC(=O)N(c3ccccc3)C2=O)sc1=NC(=O)c1ccccc1 (stereo not given),99.8%
5,O=C(CN1C(=O)CCC1=O)Nc1ncc(Cc2ccc(F)cc2)s1,109%
6,C=C1C(=O)O[C@H]2[C@H]1CC/C(COC(=O)/C=C\C(=O)NCc1ccc(Cn3c(=O)sn(-c4ccc(Cl)cc4)c3=O)cc1)=C\CC[C@@]1(C)O[C@@H]21,-83.5% (active)
7,COc1ccc(C2C(c3nn[nH]n3)=C(N)Oc3c2ccc2ccccc32)cc1 (stereo not given),43.8%
8,N/C(=N/N=C/c1ccccc1)N/N=C\c1ccccc1,-15.7% (active)
9,Nc1nc(Nc2ccccc2SSc2ccccc2Nc2nc(N)nc(C(Cl)(Cl)Cl)n2)nc(C(Cl)(Cl)Cl)n1,86.6%
10,C=C1C[C@H](O)[C@H](Br)C(C)(C)[C@@]12CCC(C)=C(Cl)C2,-28.3% (active)
11,O=C(N/N=C/c1ccc(Cl)s1)c1[nH]c2ccc(Br)cc2c1-c1ccccc1,2.96% (active)
12,CN1CCN(c2ccc(Nc3nc(NCCNC(=O)c4ccccc4)c4sccc4n3)cc2)CC1,45.3%
13,COc1ccccc1NC1=C(Cl)C(=O)c2nc(C)ccc2C1=O,-79.7% (active)
14,N#Cc1c(N2CCNCC2)nc2sc3cc(Cl)c(Cl)cc3n2c1=N,90.2%
15,CCCNC(=O)c1cn2ncnc(Nc3cc(C(=O)NC4CC4)ccc3C)c2c1C,73%
16,COc1ccc(NC(=O)c2ccccc2-c2ccccc2)c(C(N)=O)c1,27.3%
17,CNC(C)=O,102%
18,C=CCc1cc(Cl)cc2c(OC(C)=O)c(C(C)=O)c(-c3ccccc3)nc12,116%
19,O=c1[nH]c2cc(Cl)c(Cl)cc2o1,111%
20,Clc1ccc(C2=NN(c3ccc(Cl)cc3)C(c3cccc(Nc4ccnc5cc(Cl)ccc45)c3)C2)cc1 (stereo not given),78.2%

row,Structure (SMILES),growth
1,O=C(CSc1nnnn1-c1ccccc1)Nc1ccc(Oc2ccccc2)cc1,115%
2,Cc1ccc(/C=C/CC(=O)Nc2ccc(C(=O)Nc3ccc(F)cc3N)nc2)cn1,4.55% (active)
3,Cc1cc(=O)oc2cc(OCc3nn4c(Nc5nc6ccccc6s5)c(-c5ccccc5)nc4s3)ccc12,89.9%
4,O=C(/C=C/c1sc(Cl)nc1Cl)c1ccc(F)cc1,40.9%
5,COc1ccc(/C=C/C(=O)c2nnn(-c3ccc(C(=O)O)cc3)c2C)cc1OC,84.6%
6,O=C1Nc2ccccc2/C1=C\c1c(-c2ccccc2)nc2ccccn12,15.3%
7,OC(c1cc2cc(Br)ccc2c2cc(Br)ccc12)C1CCCCN1 (stereo not given),-83.1% (active)
8,c1ccc(-c2n(Cc3ccc4ccccc4n3)cc[n+]2Cc2ccc3ccccc3n2)cc1,-12.3% (active)
9,O=C(NCc1cccc(CNC(=O)Nc2nc3ccccc3[nH]2)c1)Nc1nc2ccccc2[nH]1,-20.2% (active)
10,Cc1ccc(OCCOCCOCCOCCOCCOc2ccc(C)n(O)c2=S)c(=S)n1O,-22.8% (active)
11,COc1ccc(C(=O)/C=C/c2c(OC)cc(OC)cc2OC)c(OC)c1,-25.1% (active)
12,Cc1cc(C(NC(=O)CCCCCNc2cccc3c2C(=O)N(C2CCC(=O)NC2=O)C3=O)c2cccnc2)c(O)c2ncccc12 (stereo not given),-8.72% (active)
13,CC(=O)Nc1ccc(S(=O)(=O)Cl)cc1,95%
14,O=c1[nH]c2ccccc2cc1CSc1ccccc1Nc1nccc(-c2ccc(C(F)(F)F)cc2)n1,47.6%
15,COc1ccc(OC)c(Cn2cc3c(c2)-c2oncc2CC3)c1,3.48% (active)
16,CCOC(=O)c1c(C)oc2ncnc(Nc3ccc(C(=O)NCCc4ccccc4)cc3)c12,90.7%
17,Nc1nc(N)c(C=Nc2ccc(Br)cc2)c(Nc2ccc(Br)cc2)n1,109%
18,CCN1C(=O)N(CC)C2C1NN=c1s/c(=C\c3ccco3)c(=O)n12 (stereo not given),13.8%
19,O=C(S)CNC(=O)c1ccccc1,95.7%
20,CCn1cnc(C[C@H](NC(=O)[C@@H](NC(=O)Nc2cc(C(F)(F)F)cc(C(F)(F)F)c2)C(C)C)C(=O)OC)c1,-81.1% [100 µM] (active)
